Results reported in PubChem BioAssay (NCI).
The panel holds about 79,000 compounds, 15% with a hit somewhere; the sample as a whole holds those more often. Active and inactive are the calls of the source. Rule as the data show it: active = growth inhibition above about 70%; inactive = the rest.

Assay: NCI Yeast Anticancer Drug Screen. Data for the rad50 strain (AID 155);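 also: 0% = growth of vehicle-only cultures of the same strain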
Conditions: S. cerevisiae rad50 strain growth inhibition; at 100.0 µM; hits give high values
In short: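 Compounds were tested on a yeast strain with an engineered DNA damage repair alteration; the reported value is growth inhibition normalised to vehicle treatment.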
For `CC(C)c1cc(C(C)C)c(O)c(C([O-])[O-])c1.CC(C)c1cc(C(C)C)c(O)c(C([O-])[O-])c1.CC(C)c1cc(C(C)C)c(O)c(C([OH2+])[OH2+])c1.CC(C)c1cc(C(C)C)c(O)c(C([OH2+])[OH2+])c1.[Cu+2].[Cu+2].[OH3+].[OH3+]`, the growth inhibition was 94% (active). In the case of `Cc1cc(I)ccc1N`, the growth inhibition is reported as 93% (active). In the case of `CC(Br)C(=O)c1ccc2cc(Br)c3ccccc3c2c1` (stereo not drawn), the growth inhibition is reported as 0% (inactive). In the case of `O=C(Nc1ccccc1)OCCc1ccc(Cl)c(Cl)c1`, the growth inhibition is reported as 51% (inactive). In the case of `O=Cc1cccc2ccc3ccccc3c12`, the growth inhibition is reported as 97% (active). With `O=[N+]([O-])CC(SCc1ccccc1)c1ccc2c(c1)OCO2` (stereo not drawn) the growth inhibition was 98% (active). With `CC1(Cl)CC(O)C2(CC1Br)C1(C)OC1C1OC1(Br)C2(C)C` (stereo not drawn) the growth inhibition was 97% (active). With `Cc1cc(O)cc(O)c1N=Nc1ccc([N+](=O)[O-])cc1` the growth inhibition was 31% (inactive). With `CCCCCCCCCCCCCC[N+](C)(CC(=O)[O-])Cc1ccccc1` (stereo not drawn) the growth inhibition was 99% (active). In the case of `CC1=NN(c2cccc(Cl)c2)C(=O)C1`, the growth inhibition is reported as 28% (inactive). For `CC(=O)OCc1ccc(O)c(C=O)c1`, the growth inhibition was 59% (inactive). For `Cc1ccc2ccc3cccc4ccc1c2c34`, the growth inhibition was 66% (inactive). For `Cc1nc(-[n+]2nc(-c3ccncc3)nn2-c2ccccc2)sc1C`, the growth inhibition was 58% (inactive). In the case of `C(CCSC1=NCCN1)CSC1=NCCN1` (tested in a mixture with another compound), the growth inhibition is reported as 98% (active). In the case of `CCCCCCCCCCC(=O)Cl`, the growth inhibition is reported as 29% (inactive). With `COC1C=COC2(C)Oc3c(C)c(O)c4c(c3C2=O)/C(=N/C2CCC(O)OC2C)C=C(NC(=O)/C(C)=C\C(=O)C2CC2C(O)C(C)C(O)C(C)C(OC(C)=O)C1C)C4=O` (stereo not drawn) the growth inhibition was 90% (active). With `S=c1[nH]nc(Nc2ccc(Cl)cc2)s1` the growth inhibition was 42% (inactive). For `O=C1CSC(/C=C/c2ccccc2)N1c1ccc(-c2ccc(-n3c(-c4ccccc4)nc4ccccc4c3=O)cc2)cc1` (stereo not drawn), the growth inhibition was 58% (inactive). In the case of `O=C1C=CC(=O)N1c1ccc2c(c1)Cc1cc(NC(=O)C(F)(F)F)ccc1-2`, the growth inhibition is reported as 80% (active). With `Brc1ccc(-c2cc3c(cc2C2SCCS2)OCO3)cc1` the growth inhibition was 30% (inactive). In the case of `Oc1ccc2ccccc2c1C(c1ccc(Cl)cc1)c1c(O)ccc2ccccc12`, the growth inhibition is reported as 89% (active). In the case of `C[CH2][Sn]([CH2]C)([O]C(=O)C(OC(C)=O)c1ccccc1)[O]C(=O)C(OC(C)=O)c1ccccc1` (stereo not drawn), the growth inhibition is reported as 91% (active). For `Cc1ccc2ccc(O)cc2c1`, the growth inhibition was 92% (active).

Assay: NCI Yeast Anticancer Drug Screen. Data for the mec2-1 strain (AID 157)
Conditions: S. cerevisiae mec2-1 strain, at 1.2 µM, hits give high values
In short: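 Cells of the genetically defined mec2-1 yeast strain are incubated with test compound. Inhibition of growth is calculated against vehicle-treated controls.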
With `Cc1cccc2c(C(O)CBr)cc(-c3ccc(Cl)cc3)nc12` (stereo not drawn) the growth inhibition was 0% (inactive). In the case of `CN(C)C[C@H]1CC[C@@H](CN(C)C)C1=O`, the growth inhibition is reported as 13% (inactive). With `CC1=C(SCCO)C(=O)c2ccccc2C1=O` the growth inhibition was -1% (inactive). In the case of `COC(=O)CCNc1c2ccccc2nc2cccc([N+](=O)[O-])c12`, the growth inhibition is reported as 97% (active). For `CC(/C=C/c1ccc2c(c1)OCO2)[N+](=O)[O-]` (stereo not drawn), the growth inhibition was 4% (inactive). In the case of `COC(=O)C1=C(C)NC(C)=C(C(=O)OCCCN2CCC(c3ccccc3)(c3ccccc3)CC2)C1c1cccc([N+](=O)[O-])c1` (stereo not drawn), the growth inhibition is reported as -1% (inactive). For `CCOC(=O)c1cnc2c(C(F)(F)F)cccc2c1N=[N+]=[N-]`, the growth inhibition was -3% (inactive). For `O=[N+]([O-])c1cc2no[n+]([O-])c2cc1N1CCCCC1`, the growth inhibition was 28% (inactive). With `COC(=O)c1ccc(NCC2=CC(=O)C=CC2=O)cc1O` the growth inhibition was -2% (inactive). With `CCCCCCCCNC(=O)C1=C(C)NC(C)=C(C(=O)NCCCCCCCC)C1` the growth inhibition was 0% (inactive). With `S=C(Nc1ccc(Cl)c(Cl)c1)SCc1ccc2c(c1)OCO2` the growth inhibition was -2% (inactive). For `O=S(=O)(CCCl)c1ccccc1Cl`, the growth inhibition was 2% (inactive). In the case of `Nc1ccccc1CC(O)C(=O)O` (stereo not drawn), the growth inhibition is reported as 0% (inactive). For `CN(C)c1ccc(Sc2ccc3nc(N)nc(N)c3c2)cc1`, the growth inhibition was -28% (inactive). For `CC(C)C1=CCC2C(=C1)CCC1C(C)(C(=O)O)CCCC21C` (stereo not drawn) (tested in a mixture with another compound), the growth inhibition was 18% (inactive). With `Cc1ccc(S(=O)(=O)Oc2cc(Cl)c(Cl)cc2Cl)cc1` the growth inhibition was -1% (inactive). With `CSC(=S)Nc1cc(C)ccn1` the growth inhibition was -19% (inactive). For `CC(C)c1cc(C(C)C)c(O)c(C([O-])[O-])c1.CC(C)c1cc(C(C)C)c(O)c(C([O-])[O-])c1.CC(C)c1cc(C(C)C)c(O)c(C([OH2+])[OH2+])c1.CC(C)c1cc(C(C)C)c(O)c(C([OH2+])[OH2+])c1.[Cu+2].[Cu+2].[OH3+].[OH3+]`, the growth inhibition was 7% (inactive). With `Cc1cc(I)ccc1N` the growth inhibition was -3% (inactive). In the case of `CC(Br)C(=O)c1ccc2cc(Br)c3ccccc3c2c1` (stereo not drawn), the growth inhibition is reported as 2% (inactive). In the case of `O=C(Nc1ccccc1)OCCc1ccc(Cl)c(Cl)c1`, the growth inhibition is reported as -3% (inactive). In the case of `O=Cc1cccc2ccc3ccccc3c12`, the growth inhibition is reported as -1% (inactive). In the case of `O=[N+]([O-])CC(SCc1ccccc1)c1ccc2c(c1)OCO2` (stereo not drawn), the growth inhibition is reported as -2% (inactive). In the case of `CC1(Cl)CC(O)C2(CC1Br)C1(C)OC1C1OC1(Br)C2(C)C` (stereo not drawn), the growth inhibition is reported as -29% (inactive). In the case of `Cc1cc(O)cc(O)c1N=Nc1ccc([N+](=O)[O-])cc1`, the growth inhibition is reported as 7% (inactive). With `CCCCCCCCCCCCCC[N+](C)(CC(=O)[O-])Cc1ccccc1` (stereo not drawn) the growth inhibition was -2% (inactive). For `CC1=NN(c2cccc(Cl)c2)C(=O)C1`, the growth inhibition was -35% (inactive). With `CC(=O)OCc1ccc(O)c(C=O)c1` the growth inhibition was -13% (inactive). In the case of `Cc1ccc2ccc3cccc4ccc1c2c34`, the growth inhibition is reported as -1% (inactive). For `Cc1nc(-[n+]2nc(-c3ccncc3)nn2-c2ccccc2)sc1C`, the growth inhibition was -1% (inactive). With `C(CCSC1=NCCN1)CSC1=NCCN1` (tested in a mixture with another compound) the growth inhibition was 5% (inactive). In the case of `CCCCCCCCCCC(=O)Cl`, the growth inhibition is reported as -1% (inactive). In the case of `COC1C=COC2(C)Oc3c(C)c(O)c4c(c3C2=O)/C(=N/C2CCC(O)OC2C)C=C(NC(=O)/C(C)=C\C(=O)C2CC2C(O)C(C)C(O)C(C)C(OC(C)=O)C1C)C4=O` (stereo not drawn), the growth inhibition is reported as 0% (inactive). For `S=c1[nH]nc(Nc2ccc(Cl)cc2)s1`, the growth inhibition was -1% (inactive). With `O=C1CSC(/C=C/c2ccccc2)N1c1ccc(-c2ccc(-n3c(-c4ccccc4)nc4ccccc4c3=O)cc2)cc1` (stereo not drawn) the growth inhibition was -1% (inactive). In the case of `O=C1C=CC(=O)N1c1ccc2c(c1)Cc1cc(NC(=O)C(F)(F)F)ccc1-2`, the growth inhibition is reported as 13% (inactive). With `Brc1ccc(-c2cc3c(cc2C2SCCS2)OCO3)cc1` the growth inhibition was -29% (inactive). For `Oc1ccc2ccccc2c1C(c1ccc(Cl)cc1)c1c(O)ccc2ccccc12`, the growth inhibition was -72% (inactive). In the case of `C[CH2][Sn]([CH2]C)([O]C(=O)C(OC(C)=O)c1ccccc1)[O]C(=O)C(OC(C)=O)c1ccccc1` (stereo not drawn), the growth inhibition is reported as 1% (inactive). For `Cc1ccc2ccc(O)cc2c1`, the growth inhibition was -37% (inactive).
